Common to all, as to assay: NCI-60 one-dose screen, 48 h (100 = growth as untreated, 0 = no growth, -100 = all killed)
What all share (details): 10 µM

Experiment [1] concerns NCI-H23 lung.
In experiment [2] the test system is NCI-H226 lung.
Experiment [3] concerns NCI-H322M lung.
Experiment [4] relates to HOP-62 NSCLC.
The test system of experiment [5] is NCI-H460 lung.
The test system of experiment [6] is NCI-H522 lung.
In experiment [7] the test system is 786-0 renal.
For experiment [8], the system named is COLO 205 colon.
The test system of experiment [9] is DU-145 prostate.
Experiment [10] concerns K-562 leukemia.
Experiment [11] deals with MALME-3M melanoma.
The subject of experiment [12] is MDA-MB-231 breast.
In experiment [13] the test system is RXF 393 renal.
Experiment [14] relates to SF-268 CNS.
The test system of experiment [15] is SF-295 CNS.
Experiment [16] relates to SF-539 CNS.
The subject of experiment [17] is UACC-257 melanoma.
Experiment [18] concerns M14 melanoma.
For experiment [19], the system named is A549/ATCC NSCLC.

Structures are written as SMILES. The panel holds about 83,000 compounds, 20% with a hit somewhere; the sample as a whole holds those more often.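 Interpretation: 100, growth as untreated; towards 0, rising growth inhibition; 0, no net growth; 0 to -100, cell death. Compounds scoring below 10 were considered active.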 Values without a mark were called inactive. Activity calls are given as the source filed them.

For the molecule `CC1(O)CCCCC1O` (centres undefined), the growth in experiment [1] is 103%; in [2], 104%; in [3] it was 104%; in experiment [4], 95.9%; in experiment [5], 109%; in [6], 91.8%. The growth in [7] was 102%; in experiment [8], 108%; in experiment [9], 115%; in [10] it was 94.6%; in experiment [11], 106%; in [12], 108%. Also, the growth in experiment [13] was 112%; in experiment [14], 106%; in experiment [15], 110%; in experiment [16] it was 97%; in experiment [17], 83.4%; in experiment [18] it was 104%.
In the case of `COC(=O)Nc1nc2ccc(C(=O)c3ccc(F)cc3)cc2[nH]1`, the growth in [1] was 31.8%; in [2] it was 145%; in experiment [3], 40.5%; in experiment [4], 33.1%; in [5], 6% (active); in experiment [6], -52.1% (active). The growth in [7] was 26.4%; in [8], -37.7% (active); in experiment [9], -31% (active); in experiment [10] it was -37% (active); in experiment [11] it was 57.5%; in [12], 26.5%. Besides, the growth was -41.2% (active) in experiment [13]; 22.6% in experiment [14]; -3.22% (active) in experiment [15]; -21.8% (active) in experiment [16]; -2.09% (active) in experiment [17]; 15.6% in experiment [18].
Turning to `CCC/C=C(\C)C(C)(C#N)C(=O)OCC` (centres undefined), the growth is 116% in experiment [1]; 101% in [2]; 111% in [3]; 99.1% in experiment [4]; 108% in [5]; 95.7% in experiment [19]. For the same molecule, the growth was 110% in experiment [7]; 110% in experiment [8]; 124% in experiment [9]; 100% in [10]; 107% in experiment [11]; 122% in experiment [12]. For the same molecule, the growth was 105% in experiment [13]; 118% in [14]; 112% in experiment [15]; 102% in experiment [16]; 86.2% in experiment [17]; 116% in experiment [18].
Turning to `OCc1cccc2ccccc12`, the growth in experiment [1] is 101%; in experiment [2] it was 112%; in [3], 121%; in [4], 104%; in experiment [5], 112%; in experiment [19], 108%. Further, the growth in [7] is 109%; in [8], 114%; in [9], 108%; in [10], 99.3%; in [11] it was 132%; in [12] it was 112%. In addition, the growth in [13] was 146%; in [14], 107%; in experiment [15] it was 117%; in experiment [16], 95.7%; in experiment [17], 109%; in [18] it was 110%.
For `Cc1ccc(Cl)cc1NC(=O)N(C)CCO`, the growth in experiment [1] is 110%; in experiment [2] it was 115%; in experiment [3] it was 116%; in experiment [4] it was 109%; in [5], 108%; in experiment [6], -7.39% (active). The growth in experiment [19] was 59.5%; in experiment [7], 109%; in experiment [9], 131%; in [10], 98.5%; in [11], 134%; in [12] it was 118%. Also, the growth in experiment [13] is 112%; in experiment [14] it was 126%; in experiment [15], 121%; in experiment [16] it was 91.9%; in [17] it was 110%; in [18], 107%.
On to `CC[N+](C)(CC)CCO`, for which the growth in experiment [1] was 107%; in [2], 92.7%; in experiment [3], 104%; in [4] it was 92.6%; in [5], 105%; in experiment [19], 94.1%. Moreover, the growth in experiment [7] was 99.5%; in [8], 114%; in [9], 112%; in [10] it was 99.6%; in experiment [11], 103%; in experiment [12], 98.6%. Moreover, the growth was 88.5% in [13]; 112% in experiment [14]; 99.5% in experiment [15]; 108% in [16]; 104% in experiment [18].
For the molecule `O=[N+]([O-])c1ccc(Cl)c(S(=O)(=O)O)c1`, the growth in [1] is 103%; in [2], 109%; in experiment [3] it was 136%; in experiment [4] it was 103%; in experiment [5] it was 108%; in experiment [19], 102%. The growth in [7] was 110%; in [8] it was 118%; in experiment [9] it was 109%; in [10], 100%; in experiment [11], 120%; in experiment [12], 110%. The growth is 126% in experiment [13]; 105% in experiment [14]; 112% in experiment [15]; 97.8% in [16]; 96.6% in [17]; 107% in [18].
For the molecule `O=C1OC[C@H]2[C@H](c3ccc(O)c(O)c3)c3cc(O)c(O)cc3C[C@H]12`, the growth is 13.4% in experiment [1]; 116% in experiment [2]; 130% in experiment [3]; 130% in experiment [4]; 122% in [5]; 19.4% in [6]. Further, the growth is 110% in [7]; 108% in [8]; 108% in experiment [9]; 180% in experiment [10]; 140% in [11]; 129% in experiment [12]. For the same molecule, the growth in [14] was 116%; in experiment [15], 124%; in experiment [16], 122%; in experiment [17], 147%; in [18], 120%.
For the molecule `CC(C)(C)n1nc(C2CC2)c(Br)c1NC(=O)c1ccccc1F`, the growth in experiment [1] is 117%; in [2] it was 102%; in experiment [3] it was 98.3%; in experiment [4], 92.5%; in experiment [5] it was 102%; in experiment [19], 93%. Further, the growth in experiment [7] was 99.6%; in experiment [8], 104%; in experiment [9] it was 121%; in experiment [10], 91.6%; in [11], 107%; in experiment [12] it was 100%. Moreover, the growth in experiment [13] was 114%; in [14], 112%; in experiment [15], 94.9%; in [16], 100%; in experiment [18], 102%.
Regarding `COC(=O)/C=C/C(=O)NC(N)=O`, the growth was 94.7% in experiment [1]; 94.1% in [2]; 107% in [3]; 98.8% in experiment [4]; 105% in experiment [5]; 103% in experiment [7]. In addition, the growth in experiment [9] is 105%; in experiment [10], 105%; in experiment [11], 97.4%; in [12], 108%; in [13], 95.2%; in experiment [14], 104%. Besides, the growth in experiment [15] was 95.2%; in experiment [16] it was 96.8%; in experiment [18] it was 106%.

Source of the values: PubChem BioAssay (NCI).
